Consider 27 compounds from PubChem BioAssay (EPA / NIEHS).

Where “and” joins values, the source holds several entries; their conditions need not be identical. Equal entries are not always repeated. The source holds several records for some structures; these can differ, active in one and inactive in another. Calls of active or inactive are those of the source. The calls were made as follows: active = hit-call score of the fitted dose curve at least 0.9, where 1 is the maximum; inactive = score below 0.9.

Read-out in this assay: Vascular cell adhesion molecule 1 (VCAM1), VCAM1 (gene 7412)
Description: BSK_4H_VCAM1: BioMAP Diversity Plus: 4H Assay for Vascular cell adhesion molecule 1 (VCAM1) Biomarker Activity (AID 2283033). As to conditions: primary human endothelial cells (HUVEC); actives raise or lower the signal. The procedure: BSK_4H is a cell-based, multiplexed-readout assay that uses umbilical vein endothelium, a human vascular primary cell, with measurements taken at 24 hours after chemical dosing in a 96-well plate.BSK_4H_VCAM1 is an assay component measured in the BSK_4H assay. It measures VCAM-1 antibody related to regulation of gene expression using ELISA technology.Data from the assay component BSK_4H_VCAM1 was analyzed into 1 assay endpoint. This assay endpoint, BSK_4H_VCAM1, was analyzed with bidirectional fitting relative to DMSO as the negative control and baseline of activity. Using a type of binding reporter, gain or loss-of-signal activity can be used to understand changes in the signaling as they relate to the gene VCAM1. Furthermore, this assay endpoint can be referred to as a primary readout, because this assay has produced multiple assay endpoints where this one serves a signaling function. To generalize the intended target to other relatable targets, this assay endpoint is annotated to the cell adhesion molecules intended target family, where the subfamily is Immunoglobulin CAM.
The levels of cell surface (or secreted, indicated by the prefix "s") biomarker endpoints were measured by ELISA. Overt cytotoxicity to cells in confluent adherent cultures (all systems other than the BT system) was assessed by measuring total protein levels using sulforhodamine B (SRB) staining in parallel cultures at the time of biomarker measurements, indicated as SRB endpoints. For proliferation assays for adherent cell types, individual cell types are cultured at sub-confluence and relative cell numbers quantified by SRB staining at time points optimized for each system (48 h: 3C and CASM3C systems; 72 h: BT and HDF3CGF systems; 96 h: SAg system). SRB was performed by staining cells with 0.1% SRB after fixation with 10% TCA and reading wells at 560 nm.Viability and proliferation of PBMC (T cells) was quantified by Alamar Blue reduction for the SAg and BT systems. For PBMC viability (referred to as PBMC Cytotoxicity within the assay endpoint names), cells were plated (75,000/well in a 96-well plate) and then chemical samples added for 1 h before addition of activators, SEB and TSST-1 (20 ng/mL final concentration each). Cells were incubated for 90 h. Then, Alamar Blue (20 uL/well) (Invitrogen, Cat DAL1100) was added for 6 h, and the plates were read with a fluorescence microplate reader at 546/580 nm (excitation/emission). For PBMC proliferation, cells were plated and activated as above but incubated for only 16 h prior to addition of Alamar Blue. Plates were read after 6 h.
As to `COc1ccccc1Oc1c(NS(=O)(=O)c2ccc(C(C)(C)C)cc2)nc(-c2ncccn2)nc1OCCO`, the result was inactive. As a reminder, the AC50 is the concentration giving half of the maximal activity seen. Take `O=[N+]([O-])c1cc(S(=O)(=O)Nc2ccccc2)ccc1Nc1ccccc1`: the outcome was inactive and the AC50 was 27.2 µM (active). Consider `CCCCCCCCCCCCCCCCCC[N+](C)(C)C`, for which the half-maximal activity concentration (AC50) is 1.42 µM (active). For `COC(=O)/C=C\C(=O)OC`, the AC50 is 17.7 µM (active).

Turning to `Sc1nc2ccccc2s1`, the result was inactive. For `CC[N+](CC)(CC(=O)Nc1c(C)cccc1C)Cc1ccccc1`, the outcome was inactive.

As for `Oc1cccc2ccccc12`, the outcome was inactive. On the same count and under the same terms, in the case of `Cc1cc(-n2nc3ccc(Cl)cc3n2)c(O)c(C(C)(C)C)c1` it was “inactive”. `CN(C)CCC(c1ccc(Cl)cc1)c1ccccn1` (stereo not drawn): the AC50 was 0.756 µM (active). The same measure, in the same setting: in the case of `CC(C)CC(=O)CC(C)CC(C)C` (stereo not drawn) it was 39.2 µM (active). On the same count and under the same terms, with `CCCCC(CC)COC(=O)C=Cc1ccc(OC)cc1` (stereo not drawn) the figure was 5.26 µM (active) and 3.42 µM (active). Regarding `CCCCCCC(O)CCCCCCCCCCC(=O)OC` (stereo not drawn), the result was inactive. On the same count and under the same terms, in the case of `CC[N+](CC)(CC(=O)Nc1c(C)cccc1C)Cc1ccccc1` (tested in a mixture with another compound) it was “inactive”.

Turning to `OC(C(F)(F)F)(C(F)(F)F)C(O)(C(F)(F)F)C(F)(F)F`, the concentration at half-maximal activity (AC50) was 24.3 µM (active) and 30 µM (active). Take `COc1cc(CNC(=O)CCCC/C=C/C(C)C)ccc1O`: the outcome was inactive. As for `CCCCCCCCCC/C=C/C1CC(=O)OC1=O` (stereo not drawn), the outcome was inactive. Same read-out and setting: in the case of `CN(C)Cc1cc(C(C)(C)C)c(O)c(C(C)(C)C)c1` it was “inactive”. As for `CN(C)c1ccc(C(c2ccccc2)c2ccc(N(C)C)cc2)cc1`, the AC50 was 20 µM (active). `C1CN(CCOCCN2CCOCC2)CCO1`: the result was inactive. For `COc1ccc(C(=O)c2ccccc2O)c(O)c1`, the AC50 is 11.5 µM (active) and 14.2 µM (active). Take `Cc1c(C(N)=O)cc([N+](=O)[O-])cc1[N+](=O)[O-]`: the outcome was inactive. Take `O=C(C(=O)c1ccccc1)c1ccccc1`: the result was inactive.

Turning to `CC(C)C1OCCN1CCOC(=O)NCCCCCCNC(=O)OCCN1CCOC1C(C)C` (stereo not drawn), the outcome was inactive. Take `Cc1cccnc1`: the outcome was inactive. In the case of `CCC[Si](OC(C)=O)(OC(C)=O)OC(C)=O`, the outcome was inactive. With `CCCCCCCCCCC1CO1` (stereo not drawn), the AC50 was 33.8 µM (active). As for `CCC(C)=NO`, the outcome was inactive.
